According to PubChem BioAssay AID1159580 (chemical genetic matrix, 2015):
Several values for one entry are separate records, joined by “and”; a condition that tells them apart may be missing. Equal entries are not always repeated. Hit rate of the full screen: of about 5,500 compounds, about 2,000 (36%) were called active. Inconclusive results (about 18%) are left out. Cut-off read from the data, not from the text of the source: active = normalized growth mostly below about 0.91 (no sharp cut-off); inconclusive = no clear call, values can overlap the other calls; inactive = mostly above about 0.92. This is one part of the list.

Assay: chemical genetic growth profiling, strain panel (AID 1159580);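 note: tested at 20 µM; growth read once vehicle control cultures reached saturation at 30 °C; 1 = growth at the plate median or of vehicle wells; lower values mean less growth of the strain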
Details: S. cerevisiae deletion strains, growth OD

Measured: normalized growth

c1cncc(C2CCCCN2)c1 (configuration not stated)
inactive: locus YAL021C, strain ccr4, active compounds read low 0.986 | locus YAL026C, strain drs2, active compounds read low 0.999 | locus YAL030W, strain snc1, active compounds read low 1 | locus YBL061C, strain skt5, active compounds read low 0.995 | locus YBR009C, strain hhf1, active compounds read low 0.995 | locus YBR021W, strain FUR4, active compounds read low 1.02 | locus YBR023C, strain chs3, active compounds read low 0.998 | locus YBR171W, strain sec66, active compounds read low 0.985 | locus YBR229C, strain ROT2, active compounds read low 1.02 | locus YBR231C, strain swc5, active compounds read low 0.991 | locus YBR279W, strain paf1, active compounds read low 0.99 | locus YCL011C, strain gbp2, active compounds read low 0.997 | locus YCL016C, strain dcc1, active compounds read low 0.996 | locus YCL029C, strain bik1, active compounds read low 0.982 | locus YCL061C, strain MRC1, active compounds read low 0.988 | locus YCL069W, strain vba3, active compounds read low 0.993 | locus YCR088W, strain abp1, active compounds read low 0.993 | locus YDL005C, strain med2, active compounds read low 0.997 | locus YDL035C, strain GPR1, active compounds read low 1.04 | locus YDL040C, strain nat1, active compounds read low 0.992 | locus YDL074C, strain BRE1, active compounds read low 1.01 | locus YDL101C, strain DUN1, active compounds read low 1.01 | locus YDL185W, strain tfp1, active compounds read low 1 | locus YDL192W, strain arf1, active compounds read low 0.998 | locus YDR001C, strain nth1, active compounds read low 0.991 | locus YDR069C, strain doa4, active compounds read low 0.988 | locus YDR101C, strain arx1, active compounds read low 0.971 | locus YDR137W, strain rgp1, active compounds read low 0.996 | locus YDR159W, strain sac3, active compounds read low 0.979 | locus YDR162C, strain NBP2, active compounds read low 1 | locus YDR195W, strain ref2 0.98 | locus YDR297W, strain sur2, active compounds read low 0.986 | locus YDR318W, strain mcm21, active compounds read low 1.01 | locus YDR334W, strain swr1, active compounds read low 0.99 | locus YDR335W, strain msn5, active compounds read low 0.994 | locus YDR388W, active compounds read low 0.996 | locus YDR392W, strain spt3, active compounds read low 0.99 | locus YDR502C, strain sam2, active compounds read low 0.995 | locus YEL003W, strain gim4, active compounds read low 1.01 | locus YEL037C, strain rad23, active compounds read low 0.999 | locus YEL061C, strain CIN8 (second series), active compounds read low 0.992 | locus YEL061C, strain CIN8, active compounds read low 0.999 | locus YER015W, strain faa2, active compounds read low 0.997 | locus YER016W, strain bim1, active compounds read low 0.995 | locus YER110C, active compounds read low 0.98 | locus YER111C, strain swi4, active compounds read low 0.989 | locus YER155C, strain BEM2 (second series), active compounds read low 0.996 | locus YER155C, strain BEM2, active compounds read low 1.01 | locus YER167W, strain BCK2, active compounds read low 0.993 | locus YFR010W, strain ubp6, active compounds read low 0.989 | locus YGL078C, strain dbp3, active compounds read low 1 | locus YGL086W, strain mad1, active compounds read low 0.978 | locus YGL167C, strain pmr1, active compounds read low 0.989 | locus YGL173C, strain kem1, active compounds read low 0.984 | locus YGL227W, strain vid30, active compounds read low 0.983 | locus YGL240W, strain doc1, active compounds read low 0.981 | locus YGL248W, strain PDE1, active compounds read low 1.03 | locus YGL253W, strain hxk2, active compounds read low 0.986 | locus YGR078C, strain PAC10, active compounds read low 1.01 | locus YGR135W, strain pre9, active compounds read low 0.999 | locus YGR252W, strain gcn5, active compounds read low 0.969 | locus YHR013C, strain ard1, active compounds read low 1 | locus YHR027C, strain rpn1, active compounds read low 0.985 | locus YHR030C, strain SLT2, active compounds read low 1.01 and 1.02 | locus YHR079C, strain IRE1 (second series), active compounds read low 0.998 | locus YHR079C, strain IRE1, active compounds read low 1 | locus YHR094C, strain hxt1, active compounds read low 0.996 | locus YHR129C, strain ARP1, active compounds read low 1 | locus YHR142W, strain chs7, active compounds read low 0.985 | locus YHR200W, strain rpn10, active compounds read low 0.999 | locus YIL066C, strain RNR3, active compounds read low 1.01 | locus YIL073C, strain SPO22, active compounds read low 0.996 | locus YIL125W, strain kgd1, active compounds read low 0.986 | locus YIR030C, strain dcg1, active compounds read low 0.988 | locus YJL092W, strain hpr5, active compounds read low 0.995 | locus YJL095W, strain BCK1 (second series), active compounds read low 1.01 | locus YJL095W, strain BCK1, active compounds read low 1.05 and 0.994 | locus YJL115W, strain asf1, active compounds read low 0.986 | locus YJL129C, strain trk1, active compounds read low 0.999 | locus YJL134W, strain LCB3, active compounds read low 1.01 | locus YJL154C, strain vps35, active compounds read low 0.991 | locus YJL164C, strain tpk1, active compounds read low 0.998 | locus YJL166W, strain qcr8, active compounds read low 0.993 | locus YJL168C, strain set2, active compounds read low 0.995 | locus YJL187C, strain SWE1 (second series), active compounds read low 1.03 | locus YJL187C, strain SWE1, active compounds read low 1.01 | locus YJR043C, strain POL32, active compounds read low 1.02
